Measurements published in ChEMBL document CHEMBL4808148, “HDAC6 screening dataset using tau-based substrate in an enzymatic assay yields selective inhibitors and activators” (2021).
“And” between values parts separate entries of the source, which are not always exact repeats. Equal entries are not always repeated. The campaign covered roughly 5,600 compounds. About 150 (2.7%) showed an effect of 50% or more. For the sample, strong results were picked, then their nearest neighbours and some compounds at random.

Key:
[1] = target: T1, Protein deacetylase HDAC6 (Homo sapiens) (UniProt Q9UBN7); conditions: at 10 µM
T1 sequence (whole entry): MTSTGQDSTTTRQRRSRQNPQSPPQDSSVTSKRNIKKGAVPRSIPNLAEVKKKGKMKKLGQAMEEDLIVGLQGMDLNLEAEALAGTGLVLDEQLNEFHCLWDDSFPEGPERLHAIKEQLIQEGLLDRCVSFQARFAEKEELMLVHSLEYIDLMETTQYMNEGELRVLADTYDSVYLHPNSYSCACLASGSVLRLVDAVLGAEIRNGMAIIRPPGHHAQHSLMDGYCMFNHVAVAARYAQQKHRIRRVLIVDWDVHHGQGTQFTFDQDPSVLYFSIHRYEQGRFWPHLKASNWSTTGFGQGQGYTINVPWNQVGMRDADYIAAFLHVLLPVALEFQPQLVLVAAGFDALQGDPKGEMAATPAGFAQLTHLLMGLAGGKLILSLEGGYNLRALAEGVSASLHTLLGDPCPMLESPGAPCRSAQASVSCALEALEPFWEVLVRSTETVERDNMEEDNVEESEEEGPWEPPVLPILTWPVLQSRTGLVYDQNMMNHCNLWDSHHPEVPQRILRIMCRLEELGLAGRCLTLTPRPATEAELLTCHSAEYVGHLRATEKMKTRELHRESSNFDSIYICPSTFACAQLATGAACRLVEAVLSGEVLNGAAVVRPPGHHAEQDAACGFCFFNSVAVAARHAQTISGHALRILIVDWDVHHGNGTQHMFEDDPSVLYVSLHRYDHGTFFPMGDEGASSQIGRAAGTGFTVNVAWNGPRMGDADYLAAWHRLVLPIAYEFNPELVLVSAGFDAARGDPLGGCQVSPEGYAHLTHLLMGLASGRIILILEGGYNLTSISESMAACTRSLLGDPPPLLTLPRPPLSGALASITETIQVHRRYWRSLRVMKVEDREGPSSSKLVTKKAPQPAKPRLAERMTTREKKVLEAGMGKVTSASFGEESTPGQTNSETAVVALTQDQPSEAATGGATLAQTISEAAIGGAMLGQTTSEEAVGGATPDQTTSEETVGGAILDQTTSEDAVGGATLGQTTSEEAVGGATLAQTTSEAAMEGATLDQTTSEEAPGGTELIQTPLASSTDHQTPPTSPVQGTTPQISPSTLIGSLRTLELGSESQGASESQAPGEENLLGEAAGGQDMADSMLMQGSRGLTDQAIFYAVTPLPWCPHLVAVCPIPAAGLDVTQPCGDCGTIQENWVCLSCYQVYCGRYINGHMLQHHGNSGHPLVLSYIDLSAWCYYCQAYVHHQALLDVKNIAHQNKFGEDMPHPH

[2] = target: Protein deacetylase HDAC6 (Homo sapiens) (UniProt Q9UBN7); conditions: at 10 µM; remark: listed apart in the source

| Compound | inhibition [1] | inhibition [2] |
| --- | --- | --- |
| COc1cc2c(NC3CCN(C4CCCCC4)CC3)nc(N3CCCN(C(C)C)CC3)nc2cc1OCCCN1CCCCC1 | -8.06% | – |
| Cn1nnc(-c2ccc(-c3ccc(N4C[C@H](CO)OC4=O)cc3F)cn2)n1 | 86.8% | – |
| COc1ccc(C(=O)c2ccccc2O)c(O)c1 | 6.28% | – |
| O=C(CCNNC(=O)c1ccncc1)NCc1ccccc1 | -3.21% | – |
| CC1(C)Oc2ccc(C#N)cc2[C@H](N(Cc2ncc[nH]2)c2ccc(Cl)cc2)[C@H]1O | 5.57% | – |
| Cc1cccc(N2CC(CO)OC2=O)c1 (centres undefined) | -6.61% | – |
| O=C1[C@@H]2[C@H]3CC[C@H](C3)[C@@H]2C(=O)N1CCCCN1CCN(c2ncccn2)CC1 | 6.98% | – |
| CN1CCC(NC(=O)c2cc(-c3c(O)cc(O)cc3Oc3ccc([N+](=O)[O-])cc3)on2)CC1 | -7.8% | – |
| O=C(NC1CCN(CCc2c[nH]c3ccccc23)CC1)c1ccccc1 | 22.6% | – |
| C/C(O)=C(\C#N)C(=O)Nc1ccc(C(F)(F)F)cc1 | 98.6% | – |
| OC[C@H]1NCC[C@@H](O)[C@@H]1O | -1.49% | – |
| O=C(O)c1ccc(CN2CCC(CN[C@@H]3C[C@H]3c3ccccc3)CC2)cc1 | 8.19% | – |
| CC(=O)N(OCc1ccccc1)[C@@H]1c2cc(C#N)ccc2OC(C)(C)[C@H]1O | 0.48% | – |
| CC(C)Oc1ccc2c(=O)c3cc(C(=O)O)ccc3oc2c1 | 76.3% | – |
| O=C(c1ccc2c(c1)OCO2)N1CCCCC1 | -4.9% | – |
| Fc1ccc(-c2nc(-c3c(F)cccc3F)[nH]c2-c2ccncc2)cc1 | -5.55% | – |
| CC1CCc2c(cc(Br)c(F)c2Br)N1C=O (centres undefined) | 3.01% | – |
| O=C(O)CN1C(=O)c2cccc3cccc(c23)C1=O | 5.8% | – |
| O=C(Nc1cc2cc[nH]c2cn1)c1ccccc1 | 97.7% | – |
| COc1ccc(C2C(=O)c3ccccc3C2=O)cc1 | 97.2% | – |
| COc1ccc(Oc2c(Cl)cnn(C3c4ccccc4-c4ccccc43)c2=O)cc1 | 3.12% | – |
| Cc1ccc(OCCSc2ncccn2)c(Br)c1 | 77.5% | – |
| CCN1C(C)(C)CC(Oc2ccc(C(=O)Nc3ccc(NC(=O)Nc4cc(C(C)(C)C)on4)cc3)nc2)CC1(C)C | 8.01% | – |
| CC(C(=O)O)c1ccc2c(c1)CC(=O)c1ccccc1S2 (centres undefined) | -3.15% | – |
| N#C/C(=C\c1ccc(O)c(O)c1)C(=O)NCc1ccccc1 | 54.9% | – |

| Compound | inhibition [1] | inhibition [2] |
| --- | --- | --- |
| COc1ccc(C(=O)C2CCN(CC(=O)N(Cc3nc4c(c(=O)[nH]3)COCC4)CC3CC3)CC2)cc1 | -1.1% | – |
| CSc1nc(-c2ccc(F)cc2)c(-c2ccnc(NC(C)c3ccccc3)c2)[nH]1 (centres undefined) | -0.06% | – |
| BISMUTH SUBGALLATE, CHEMBL1592101 | – | -3.52% |
| COc1ccc(C(=O)NCc2ccc(OCCN(C)C)cc2)cc1OC | -3.31% | – |
| O=C(NC1CC1)c1cc(-c2cccs2)on1 | 60.8% | – |
| N#Cc1cccc(C(=O)Nc2cc(-c3ccccc3)nn2-c2ccccc2)c1 | 12.2% | – |
| Cc1ccc2c(c1)c1c(n2CCc2ccc(C)nc2)CCN(C)C1 | 0.41% | – |
| O=S(=O)(OC[C@H]1O[C@@](COS(=O)(=O)[O][Al]([OH])[OH])(O[C@H]2O[C@H](COS(=O)(=O)[O][Al]([OH])[OH])[C@@H](OS(=O)(=O)[O][Al]([OH])[OH])[C@H](OS(=O)(=O)[O][Al]([OH])[OH])[C@H]2OS(=O)(=O)[O][Al]([OH])[OH])[C@@H](OS(=O)(=O)[O][Al]([OH])[OH])[C@@H]1OS(=O)(=O)[O][Al]([OH])[OH])[O][Al]([OH])[OH] | -5.96% | – |
| N=C(N)NCCSSCCNC(=N)N | -3.98% | – |
| Cc1cccc(-c2n[nH]cc2-c2ccc3ncccc3n2)n1 | -0.98% | – |
| CCCCCCCCCCCCCCCC(=O)N[C@@H](CCC(=O)NCCCC[C@H](NC(=O)[C@H](C)NC(=O)[C@H](C)NC(=O)[C@H](CCC(N)=O)NC(=O)CNC(=O)[C@H](CCC(=O)O)NC(=O)[C@H](CC(C)C)NC(=O)[C@H](Cc1ccc(O)cc1)NC(=O)[C@H](CO)NC(=O)[C@H](CO)NC(=O)[C@@H](NC(=O)[C@H](CC(=O)O)NC(=O)[C@H](CO)NC(=O)[C@@H](NC(=O)[C@H](Cc1ccccc1)NC(=O)[C@@H](NC(=O)CNC(=O)[C@H](CCC(=O)O)NC(=O)[C@H](C)NC(=O)[C@@H](N)Cc1cnc[nH]1)[C@@H](C)O)[C@@H](C)O)C(C)C)C(=O)N[C@@H](CCC(=O)O)C(=O)N[C@@H](Cc1ccccc1)C(=O)N[C@H](C(=O)N[C@@H](C)C(=O)N[C@@H](Cc1c[nH]c2ccccc12)C(=O)N[C@@H](CC(C)C)C(=O)N[C@H](C(=O)N[C@@H](CCCNC(=N)N)C(=O)NCC(=O)N[C@@H](CCCNC(=N)N)C(=O)NCC(=O)O)C(C)C)[C@@H](C)CC)C(=O)O | -0.77% | – |
| O=C(O)CCCCCCCCC(=O)O | 0.43% | – |
| CCN(CC)CCn1c(=O)c(Cc2ccc(OC)cc2)nc2ccccc21 | -4.21% | – |
| COc1ccc(-c2cc(=S)ss2)cc1 | 67.3% | – |
| COc1ccc(C(C)=O)c(O)c1 | 0.72% | – |
| O=C1OC2(c3cc(I)c(O)c(I)c3Oc3c2cc(I)c(O)c3I)c2c(Cl)c(Cl)c(Cl)c(Cl)c21 | 31.9% and 41.8% | – |
| Cc1cc2ncc(C(=O)NCC(C)(C)NCC(=O)N3CCC[C@H]3C#N)cn2n1 | 2.17% | – |
| COc1cc(C(=O)NC2CCCNC2)cc(OC)c1OC (centres undefined) | -2.46% | – |
| COc1ccc(C2CC(c3ccccc3)=NN2c2ccc(S(N)(=O)=O)cc2)cc1 (centres undefined) | -2.13% | – |
| CNC(=O)O[C@H]1COc2ccc(N3CCN(C4COC4)CC3)cc2[C@@H]1NC(=O)c1ccc(F)cc1 | -3.83% | – |
| Cc1cc(C(=O)N2Cc3cnn(C)c3Nc3ccccc32)ccc1CNC(=O)N1CCC[C@H]1C(=S)N1CCCN(C)CC1 | -1.87% | – |
| CC(C)C(=O)c1ccc(O)c(O)c1 | 0.03% | – |
| c1ccc(NCc2ccc(CNc3ccccn3)cc2)nc1 | 91.6% | – |
| CCc1ccc(/C=C2/SC(=S)NC2=O)cc1 | 16.7% | – |
